Bioassay records from PubChem BioAssay.
D3 ag = D3 dopamine receptor (human) agonism; 410,000 compounds, 0.58% hits; max activation, %; D3R DiscoveRx beta-arrestin cells, luminescence, 90 min; AID 652048; P35462; in the data active means max activation above about 30%; further: 0% is about no effect
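Agonist-mode cell screen: cells plated at 1500/well and incubated overnight at 37 °C, then exposed to library compounds for 90 min at 37 °C. Detection reagent was added for 30–60 min at room temperature, and luminescence was read.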
DRD3 antagonist = blocks the human D3 dopamine receptor; P35462; D3R cells, DiscoveRx beta-arrestin luminescence, antagonist mode; hits give low values; max response, negative = inhibition, %; 360,000 compounds, 2.5% hits; in the data active means max response below about -50%; inconclusive means no clear call, values can overlap the other calls; further: on the % scale 0 is the no-effect control and ±100 the full control effect
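Cells plated overnight at 1500 cells/well, then exposed to library compounds with dopamine controls for 90 minutes at 37 degrees C. DiscoveRx reagent added for 30–60 minutes at room temperature; luminescence read, quantitative HTS format.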
ERG-DNA inh = blocks human ERG Ets domain binding to DNA | 370,000 compounds, 0.028% hits | Potency, µM (highest dose often 76.9 µM), for the others: top-dose FP activity, negative = inhibition, actives largely listed as inhibitors | P11308 | fluorescence polarization, His-ERG Ets domain / labelled DNA | AID 624246; active means well fitted inhibition curve with a large enough effect in the polarisation, with a control signal flat; inconclusive means small, poorly fitted or top-dose-only effect, or effect the other way, or a change in a side signal; inactive means no such curve, though single readings can be large or run the other way; the % refers to the polarisation;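 further: polarization taken with two DNA probes labelled with fluorescein and Texas red; potency means the concentration at half of the fitted maximal effect; % of control where 0% means no effect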
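His-tagged ERG Ets domain (1 uM in the protein solution; 300mM KCl, 50mM Tris-HCl, 1mM EDTA, 1mM DTT, pH 7.5) received compound, then a probe mix of 5 nM fluorescein-DNA and 100nM Texas-615-DNA. Fluorescence polarization was read for both dyes.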
D1 PAM = human D1 dopamine receptor positive modulation; 360,000 compounds, 0.036% hits; HEK293 TREx D1 cells, calcium flux, dopamine EC20 potentiation; AID 504651; potentiation, % at 10 µM; in the data active means potentiation above about 30%; further: 0% is about no effect
Target sequence (P21728 whole entry, looked up): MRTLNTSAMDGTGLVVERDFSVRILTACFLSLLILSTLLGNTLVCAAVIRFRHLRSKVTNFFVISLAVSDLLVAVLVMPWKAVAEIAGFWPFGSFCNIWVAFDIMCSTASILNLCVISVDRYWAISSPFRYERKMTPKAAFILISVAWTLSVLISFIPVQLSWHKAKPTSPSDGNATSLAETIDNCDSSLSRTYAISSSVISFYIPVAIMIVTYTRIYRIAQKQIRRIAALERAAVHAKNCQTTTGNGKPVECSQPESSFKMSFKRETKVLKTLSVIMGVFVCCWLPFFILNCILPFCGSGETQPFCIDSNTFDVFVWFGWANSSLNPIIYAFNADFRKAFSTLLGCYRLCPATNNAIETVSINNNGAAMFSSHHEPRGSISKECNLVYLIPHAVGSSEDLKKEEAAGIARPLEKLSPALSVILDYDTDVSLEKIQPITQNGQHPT
D1 ag = human D1 receptor agonism. 360,000 compounds, 1% hits. HEK293 T-REx D1 cells, calcium flux, agonist mode. activation, % at 2 µM. P21728. AID 504660; in the data active means activation above about 30%; further: 0% is about no effect
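Tetracycline-induced HEK293 TREx D1 cells, force-coupled to calcium signalling, were dye-loaded with a no-wash calcium kit. Compound was pin-added after a 10 s baseline. Fluorescence was read kinetically at 1 cycle/s for 180 s, with calcium rises flagged as agonism.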
D1 antag = human D1 dopamine receptor antagonism. activity change, negative = inhibition, % at 10 µM. AID 504652. HEK293 TREx D1 cells, calcium flux, dopamine EC80; hits give low values. P21728. 360,000 compounds, 3.2% hits; in the data active means activity change below about -30%; further: on the % scale 0 is the no-effect control and ±100 the full control effect
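HEK293 T-REx cells expressing inducible, force-coupled D1 receptor; no-wash Ca dye, 30–90 min RT. Cmpd → 180 s read at 1 Hz → EC80 DA → 180 s read.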
* = called active by the depositor; u = inconclusive; x = no result shown; ! = a repeat was not active. Rows were chosen to be rich in hits. Some 6.1% of all compounds tested hit in one or more screens of this group.

SMILES	D3 ag	DRD3 antagonist	ERG-DNA inh	D1 PAM	D1 ag	D1 antag
CCS(=O)(=O)NCC(c1cccnc1)N1CCN(c2ccccc2OC)CC1 (stereo not given)	2.7	-6.2	27.5%	-3.8	0.2	-13.2
O=c1ccn([C@@H]2O[C@H](CNCc3ccc(-c4cc(C(F)(F)F)ccc4Cl)o3)[C@@H](O)[C@H]2O)c(=O)[nH]1	-38.5	-15.6	13.2%	x	x	x
Cc1ccc(-c2csc(C(O)(c3ccccc3)C(F)(F)F)n2)cc1C (stereo not given)	-10.4	-27.3	x	x	x	x
FC(F)(F)c1ccc2c(c1)ncc1c(-c3ccccc3)nn(-c3ccccc3)c12	-4.5	x	-1.4%	-2.6	2.8	24.6
CCc1ccc2oc(-c3cccc(N)c3)nc2c1	-4.5	-52.2*	5.3%	4.9	-0.3	18.1
COc1ccc(O)c(C(=O)c2cnn(C(=O)c3cc(C)oc3C)c2)c1	4.4	4.8	5.7%	-8.6	1.8	-46.2*
CC1(C)CC(=O)C(C=Nc2ccc(C(=O)c3ccccc3)cc2N=CC2=C(O)CC(C)(C)CC2=O)=C(O)C1	-24.2	-118.5*	1.9%	-0.5	86.2*	-14.1
Cc1ccc(NC(=O)c2cccs2)cc1S(=O)(=O)Nc1cccc(Cl)c1	0.8	12.8	-1.2%	-6.0	5.4	-14.4
COc1ccc(CCN(C)C2CCCN(S(=O)(=O)c3ccccc3F)C2)cc1OC (stereo not given)	-6.4	0.5	7.7%	-4.7	3.0	-31.8*
CC(=O)Nc1ccc(S(=O)(=O)N2CCC(Oc3ccc(-n4cnnn4)cc3)CC2)cc1	2.6	12.3	3.3%	5.6	7.3	-19.7
COc1ccccc1NC1=C(Cl)C(=O)N(C2CCCCC2)C1=O	-2.0	8.7	x	-2.1	1.2	-88.2*
FC(F)(F)c1nnc(-c2ccccc2)nc1Sc1ccccc1	-10.0	u	0.6%	x	x	x
OC(c1ccccc1)(c1ccccc1)C1CCN(CCCOc2cccc(OC(F)(F)F)c2)CC1	-13.5	-80.5*	x	x	x	x
O=C(c1cccs1)N1CCN(CCCc2ccccc2)CC1	-6.3	-65.4*	-1.8%	-2.9	0.9	-5.5
COc1ccc(-c2cc(C(F)(F)F)n3nc(C(=O)N4CCCCC4)cc3n2)cc1	15.2	30.2	x	-2.8	0.4	-10.8
CC(C)(C)c1ccc(C(=O)CCCSC2=C(C#N)C(c3ccco3)C3=C(CCCC3=O)N2)cc1 (stereo not given)	-25.8	-16.4	-6.5%	-3.2	5.5	-10.2
CC1=C(C(=O)Nc2ccccc2C)C2(CCCC2)C(C(N)=O)C(=O)N1 (stereo not given)	1.8	-24.4	-6.9%	6.5	2.6	-12.8
CN(C)CCN(Cc1ccccc1)C(c1ccnc2ccccc12)c1nnnn1-c1ccc2c(c1)OCCO2 (stereo not given)	-8.1	u	x	x	x	x
c1ccc(N2OCC3Cn4c(nc5ccccc54)C32)cc1 (stereo not given)	19.0	u	-2.7%	-3.3	5.0	-36.1*
CCC(C)NC(=O)c1ccc(CN2CCc3ccccc3C2)cc1 (stereo not given)	-17.9	-65.6*	-1.9%	-1.0	4.2	-16.0
Fc1ccc2cnc(-c3ccccc3)c(-c3cccc(C(F)(F)F)c3)c2c1	-13.0	-64.0*	24.0%	-2.7	0.3	x
CCCCOc1ccc(CONS(=O)(=O)c2ccc(NC(C)=O)cc2)cc1Cl	2.7	68.1	0.7%	-6.3	135.5*	-10.7
COc1ccccc1/C=N/NC(=O)c1c(-c2ccccc2)noc1C	3.1	-3.3	31.3%	-8.0	-2.1	4.6
CN(C)S(=O)(=O)c1ccc2c(c1)C(=O)c1cc(S(=O)(=O)N(C)C)ccc1CC2	x	x	x	-4.7	-1.3	x
CNC(=O)c1nnsc1S(=O)c1ccc(Cl)cc1 (stereo not given)	-21.7	-55.5*	-3.5%	3.6	1.6	2.0
SMILES	D3 ag	DRD3 antagonist	ERG-DNA inh	D1 PAM	D1 ag	D1 antag
CCN(CC)CCNC(=O)C12CC3CC(CC(C3)C1)C2	-8.7	-62.9*	-2.2%	-6.0	2.1	-9.0
O=C(NCC1CCN(S(=O)(=O)c2ccccc2)CC1)Nc1ccc(F)cc1	-1.3	-14.0	u	-2.3	4.4	2.4
O=C(N/N=C\c1cccnc1)c1ccc(Cl)s1	-4.5	-11.7	1.1%	-0.3	4.7	-8.8
S=C(Nc1ccc(Cl)cc1)NC1CC2CCCC(C1)N2C1CC1 (stereo not given)	0.5	9.8	x	7.4	134.6*	-40.8*
CCN(c1ccccc1)S(=O)(=O)c1ccc(C(=O)NC2CCN(Cc3ccccc3)CC2)cc1	-8.9	u	x	x	x	x
CCN1CCN(c2nc(Nc3ccc(C)c(C)c3)nc(N)c2[N+](=O)[O-])CC1	-38.6	-82.9*	4.2%	-2.1	15.7	-2.5
CCCCC(=O)NC(c1ccc(Cl)cc1Cl)c1ccc2cccnc2c1O (stereo not given)	33.0*	-8.9	6.1%	-0.9	7.9	-5.6
C(=C\c1ccccc1)/CN1CCN(C(c2cccs2)c2nnnn2Cc2ccccc2)CC1 (stereo not given)	-17.8	-73.3*	x	x	x	x
COc1ccc(C(=O)N/N=C/c2ccc(N(C)c3ccccc3)cc2)cc1	-9.3	5.2	13.3%	x	x	x
CN1CCN(C2=Nc3ccccc3Sc3ccc(Cl)cc32)CC1	-21.8	x	x	x	x	x
COc1ccc(NC(=O)CN(C)C(=O)c2cn(-c3ccccc3)nc2-c2ccc(Cl)cc2)cc1	-6.3	0.0	-5.5%	-7.7	8.4	-5.1
N#Cc1c(-c2ccco2)nc(SCC(=O)Nc2cccc(Cl)c2)[nH]c1=O	-13.8	-23.4	x	-4.2	5.4	17.6
COc1ccccc1N1CCN(S(=O)(=O)c2cn(C)c(=O)n(C)c2=O)CC1	3.9	-5.7	-4.8%	-13.3	0.1	-36.4*
CC(NCC(O)c1ccc([N+](=O)[O-])cc1)C12CC3CC(CC(C3)C1)C2 (stereo not given)	-17.4	-7.6	-7.1%	-6.8	49.2*	-4.4
O=C1CSC2(CCN(CCCN3c4ccccc4Sc4ccc(Cl)cc43)CC2)N1	-3.6	x	x	x	x	x
COc1ccc(/C=C(\C#N)C(=O)NCc2ccccc2)cc1O	-19.1	-9.3	5.5%	x	2.6	-4.7
COc1cccc(CNc2ccc(F)c([N+](=O)[O-])c2)c1O	-5.2	-22.5	23.9%	-8.5	7.6	-30.8*
OC(c1ccc(Cl)cc1Cl)C(Cc1cccnc1)n1cncn1 (stereo not given)	1.2	-75.3*	3.6%	-3.7	6.2	-10.0
COc1ccc(OCCCC(=O)Nc2nncs2)cc1	2.4	7.5	-4.2%	-2.1	-0.5	-15.0
